Results from PubChem BioAssay (EPA / NIEHS).
Inconclusive results are not listed. Calls of active or inactive are those of the source. How the source made its calls: active means hit-call score of the fitted dose curve at least 0.9, where 1 is the maximum; inconclusive means response in the unintended direction; inactive means score below 0.9.

The compounds below were run against Estrogen receptor (Homo sapiens) (UniProt P03372) (assay: OT_ER_ERaERa_0480: Odyssey Thera (OT) 8-hour HEK293T Protein-Complementation Assay for Estrogen Receptor-alpha/-alpha Homodimer (AID 2283351);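 further: rise in fluorescence from reassembled reporter fragments on ERα LBD homodimer in nucleus or whole cell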).
Protocol: OT_ER_ERaERa_0480 is a cell-based assay that uses HEK293T, a human kidney cell line, with measurements taken at 8 hours after chemical dosing in a 384-well plate.OT_ER_ERaERa_0480 is one of one assay component(s) measured or calculated from the OT_ER_ERaERa_0480 assay. It is designed to make measurements of protein fragment complementation, a form of binding reporter, as detected with fluorescence intensity signals by Protein-fragment Complementation technology.Data from the assay component OT_ER_ERaERa_0480 was analyzed into 1 assay endpoint. This assay endpoint, OT_ER_ERaERa_0480, was analyzed in the positive analysis fitting direction relative to DMSO as the negative control and baseline of activity. Using a type of binding reporter, measures of receptor for gain-of-signal activity can be used to understand the binding at the pathway-level as they relate to the gene ESR1. Furthermore, this assay endpoint can be referred to as a primary readout, because the performed assay has only produced 1 assay endpoint. To generalize the intended target to other relatable targets, this assay endpoint is annotated to the nuclear receptor intended target family, where the subfamily is steroidal.
Protein-fragment complementation assay, or PCA, is a method for the identification and quantification of protein-protein interactions. In the PCA, the proteins of interest ("bait" and "prey") are each covalently linked to fragments of a third protein (e.g. DHFR, which acts as a "reporter"). Interaction between the bait and the prey proteins brings the fragments of the reporter protein in close proximity to allow them to form a functional reporter protein whose activity can be measured. The OT ER alpha / ER alpha assay is a homodimer PCA of the ligand binding domain (amino acids 310-547) of human ER alpha stably expressed in HEK293T cells. […] Fluorescent signal in the basal state of the assay is very low and is primarily punctuate and cytoplasmic. Modulation of this assay is quantified as an increase in mean fluorescence intensity in the nucleus (for agonists) or in the nucleus and cytoplasm (antagonists) relative to vehicle controls, and can be quantified on a high content imaging device or a laser scanning cytometer. The latter instrument is favored for this assay because of the rapid mode of data acquisition, the ability to acquire data from the entire cell population in a well (as opposed to a fraction of the well on the high content devices) and the larger dynamic range typically achieved with this instrument. To assess sensitivity of the ER alpha/ER alpha LBD assay to ligand, cells were treated with the ER agonist 17 beta-estradiol (E2) in 10-point concentration- response format for 8 hours and monitored response on a laser scanning plate cytometer (Acumen eX3; TTP Lab Tech).

Sequence of Estrogen receptor (Homo sapiens) (P03372 whole entry, looked up, the tested form may be a part): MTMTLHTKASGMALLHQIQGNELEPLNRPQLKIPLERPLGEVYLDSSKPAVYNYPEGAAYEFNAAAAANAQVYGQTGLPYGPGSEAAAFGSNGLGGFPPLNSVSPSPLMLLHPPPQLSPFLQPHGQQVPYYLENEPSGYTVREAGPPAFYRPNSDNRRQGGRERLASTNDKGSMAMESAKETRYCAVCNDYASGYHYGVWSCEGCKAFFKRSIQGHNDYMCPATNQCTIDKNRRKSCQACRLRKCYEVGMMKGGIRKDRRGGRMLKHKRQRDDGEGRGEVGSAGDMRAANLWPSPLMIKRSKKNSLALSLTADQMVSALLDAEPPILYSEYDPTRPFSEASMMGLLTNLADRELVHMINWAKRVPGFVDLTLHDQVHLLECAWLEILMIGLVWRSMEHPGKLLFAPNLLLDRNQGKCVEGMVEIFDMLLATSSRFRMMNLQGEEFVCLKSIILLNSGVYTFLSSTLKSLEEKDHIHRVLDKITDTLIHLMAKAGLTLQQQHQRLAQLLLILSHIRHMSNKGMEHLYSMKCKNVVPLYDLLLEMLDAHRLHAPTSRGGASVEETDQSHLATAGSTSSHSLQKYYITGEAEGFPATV

SMILES | outcome
CCOc1nc(C(Cl)(Cl)Cl)ns1 | inactive
CC(C)=CC1C(C(=O)OCc2coc(Cc3ccccc3)c2)C1(C)C (stereo not given) | inactive
CCCCOCN(C(=O)CCl)c1c(CC)cccc1CC | inactive
COC(=O)NC(=S)Nc1ccccc1NC(=S)NC(=O)OC | inactive
CN/C(=N\[N+](=O)[O-])NCc1cnc(Cl)s1 | inactive
CCOc1nc(F)cc2nc(S(=O)(=O)Nc3c(Cl)cccc3Cl)nn12 | inactive
COP(=O)(OC)O/C(C)=C/C(=O)N(C)C | inactive
CCCCC(O)(Cn1cncn1)c1ccc(Cl)cc1Cl (stereo not given) | inactive
O=P(O)(O)CCCl | inactive
Nc1c(Cl)c(F)nc(OCC(=O)O)c1Cl | inactive
COC(=O)N(C(=O)N1CO[C@@]2(C(=O)OC)Cc3cc(Cl)ccc3C2=N1)c1ccc(OC(F)(F)F)cc1 | inactive
CCNP(=S)(OC)O/C(C)=C/C(=O)OC(C)C (stereo not given) | inactive
CC1(C)C(C(=O)OC(C#N)c2cccc(Oc3ccccc3)c2)C1(C)C (stereo not given) | inactive
CCOC(=O)C(C)OC(=O)c1cc(Oc2ccc(C(F)(F)F)cc2Cl)ccc1[N+](=O)[O-] (stereo not given) | inactive
Cc1ccc(N=CN(C)C=Nc2ccc(C)cc2C)c(C)c1 | inactive
Nc1cnn(-c2ccccc2)c(=O)c1Cl | inactive
Clc1nc(Cl)nc(Nc2ccccc2Cl)n1 | inactive
CC1(C)CCC(=Cc2ccc(Cl)cc2)C1(O)Cn1cncn1 (stereo not given) | inactive
Clc1cccc(C(Cl)(Cl)Cl)n1 | inactive
COCC(C)N(C(=O)CCl)c1c(C)csc1C (stereo not given) | inactive

SMILES | outcome
COc1cc(OC)nc(NC(=O)NS(=O)(=O)c2ncccc2OCC(F)(F)F)n1 | inactive
CC(C)N1C(=O)c2ccccc2NS1(=O)=O | inactive
CS(=O)(=O)c1cc(C(F)(F)F)ccc1C(=O)c1cnoc1C1CC1 | inactive
COc1cc(Cl)c(OC)cc1Cl | inactive
O=C(O)c1c(Cl)ccc2cc(Cl)cnc12 | inactive
COCc1cnc(C2=NC(C)(C(C)C)C(=O)N2)c(C(=O)O)c1 (stereo not given) | inactive
CC(C)N1C(=O)N(c2ccccc2)CSC1=NC(C)(C)C | inactive
CNC(=O)N(C)c1nnc(C(C)(C)C)s1 | inactive
CCNC(=O)NC(=O)C(C#N)=NOC | inactive
CNC(=O)Oc1cccc2ccccc12 | inactive
Cc1c(COC(=O)[C@@H]2[C@H](/C=C(\Cl)C(F)(F)F)C2(C)C)cccc1-c1ccccc1 | inactive
Cn1c(-c2ccccc2)cc(-c2ccccc2)[n+]1C | inactive
CS(=O)(=O)c1ccc(C(=O)C2C(=O)CCCC2=O)c([N+](=O)[O-])c1 | inactive
N#Cc1c(Cl)cccc1Cl | inactive
CC(C)C1(C)N=C(c2ncccc2C(=O)O)NC1=O (stereo not given) | inactive
CN=C=S | inactive
O=C(Nc1ccccc1-c1ccc(Cl)cc1)c1cccnc1Cl | inactive
CCCN(CC)CC1COC2(CCC(C(C)(C)C)CC2)O1 (stereo not given) | inactive
Cc1cnc(C2=NC(C)(C(C)C)C(=O)N2)c(C(=O)O)c1 (stereo not given) | inactive
OC(c1ccc(Cl)cc1)(c1ccc(Cl)cc1)C(Cl)(Cl)Cl | inactive
